# PubChem BioAssay AID1362 (SRMLSC, 2008)
# Out of some 190,000 compounds screened, about 4,000 (2.1%) were called active. Cut-off read from the data, not from the text of the source: active = inhibition above about 58%; inactive = the rest, inconclusive results apart; tested in S. cerevisiae. This excerpt belongs to a sample that is enriched for actives.
# Experiment: growth inhibition of WT strain, primary screen, mitochondrial fusion inhibitor project, WT and mutant strains, chemical genetic (AID 1362)
# Conditions: mitochondrial fusion phenotypic screen, at 10 µM
# [1] = WT strain, growth inhibition, stronger effect = higher value
SMILES,inhibition [1],inhibition (mutant strain inhibition)
CC(NCc1nc2ccccc2n1C)C12CC3CC(CC(C3)C1)C2 (configuration not stated),30.5% (inactive),16.6%
CCCCCCOC(=O)NCC(O)c1ccccc1 (configuration not stated),-6.62% (inactive),-10.2%
COCC(C)NC(=O)CSc1nc2nn(-c3ccccc3)c(=O)c-2c2n1CCCCC2 (configuration not stated),0.91% (inactive),-15.1%
Cc1nc2ccccc2cc1C(=O)N/N=C/c1ccc([N+](=O)[O-])cc1,65.1% (active),20.7%
CCn1nccc1C(=O)Nc1ccc(Cl)c(Cl)c1,27.7% (inactive),28.1%
CCOC(=O)c1cccc(NC(=O)CCOc2ccccc2)c1,3.69% (inactive),2.18%
O=C(CCn1ccc([N+](=O)[O-])n1)Nc1nccs1,-14.4% (inactive),2.54%
S=C(NCCc1ccccc1)NCc1ccccc1Cl,62% (active),35.9%
CCN(CC)CCOC(=O)c1ccc(NC(=O)CNC(=O)c2ccccc2)cc1,19.4% (inactive),15.8%
CCCOc1ccc(N/C=C/C(=O)C(C)(C)C)cc1,-11.3% (inactive),-8.28%
O=C(C(=O)N1CCc2ccccc2C1)c1c[nH]c2ccccc12,12.7% (inactive),-9.54%
Cc1ccccc1NC(=O)c1ccccc1,-1% (inactive),-29.4%
Cc1ccc2cc(C#N)c(NCCNC(=S)NCCCN3CCOCC3)nc2c1,10.9% (inactive),3.33%
O=C1c2ccccc2NC(c2ccccn2)N1NS(=O)(=O)c1ccccc1 (configuration not stated),-4.85% (inactive),-14.2%
COc1ccc(CC2(CO)CCN(Cc3cnn(C)c3)CC2)cc1,12.1% (inactive),-0.62%
CC1=NN(c2cccc(Cl)c2)C(=O)C12CC(C)=C(C)CS2 (configuration not stated),71.2% (active),49.2%
Cc1ccc(S(=O)(=O)CCC(=O)OCc2ccccc2)cc1,0.5% (inactive),13.9%
CC(Nc1nc(N2CCOCC2)nc2ccccc12)c1ccccc1 (configuration not stated),7.41% (inactive),-4.07%
Cc1ccccc1CSc1nnc(-c2ccccc2)c(=O)[nH]1,12.9% (inactive),-13.6%
Cc1cc2c(cc1C)[n+](C)cn2CC(O)COCC1CC=CCC1 (configuration not stated),0.89% (inactive),-7.37%
C=CCc1cccc2cc(C(=O)NC3CCCC3)c(=O)oc12,3.26% (inactive),9.03%
O=C(CSc1ccc(-c2ccccc2)nn1)NCC1CCCO1 (configuration not stated),-2.54% (inactive),0.5%

SMILES,inhibition [1],inhibition (mutant strain inhibition)
Cc1nn(-c2ccccn2)c2c1C(c1ccncc1)C1=C(CC(C)(C)CC1=O)N2 (configuration not stated),-4.23% (inactive),-14.9%
COC(=O)NC1(C(F)(F)F)NC(=O)N(C2CCCCC2)C1=O (configuration not stated),6.22% (inactive),-5.73%
CC1CC2=C(CC1/C=N/NC(N)=S)C(C)(C)CCC2 (configuration not stated),67.3% (active),64.1%
O=S(=O)(Cc1ccccc1)c1nc2ccccc2n1Cc1ccccn1,23.5% (inactive),10.5%
CCc1nc(C)ccc1OCC(=O)N(CC)CC,-20.5% (inactive),-10.4%
CCOC(=O)C1(Cc2cccc(OC)c2)CCN(C(C)CC(C)(C)O)CC1 (configuration not stated),-0.94% (inactive),20.1%
Cn1c(SCC(=O)Nc2ccc(Br)cc2F)nnc1-c1ccco1,-5.72% (inactive),-9.59%
O=C(N/N=C/c1cc2c(cc1Br)OCO2)C1COc2ccccc2O1 (configuration not stated),29.9% (inactive),30%
Clc1ccc(CSc2nnc(/C=C/c3ccccc3)o2)c(Cl)c1,38% (inactive),26.7%
CC(=O)NC(Cc1ccccc1)C(=O)NC1CCN(c2ncccc2[N+](=O)[O-])CC1 (configuration not stated),6.05% (inactive),4.93%
O=C(c1ccccc1)c1ccc(OCC(O)CN2CCCC2)cc1 (configuration not stated),-8.18% (inactive),5.68%
Cc1ccc(C(NC(=O)N2CCCC2)C(Cl)(Cl)Cl)cc1F (configuration not stated),10.1% (inactive),18.2%
CS(=O)(=O)N(CC(=O)NC1CCCC1)Cc1ccc(F)cc1,1.23% (inactive),-0.09%
Cc1cccc(NC(=S)NCCN(C2CCCCC2)C2CCCC2)c1,6.36% (inactive),-17.7%
Cc1ccc(N(C(=O)c2sc(C)nc2C)C(C(=O)NC(C)(C)C)c2ccncc2)cc1 (configuration not stated),-8.21% (inactive),7.16%
Cc1ccc(C)c(NC(=S)NNC(=S)Nc2ccc(C(C)C)cc2)c1,71.3% (active),24.5%
CCOC(=O)c1sc(=NC(=O)/C=C/c2cccs2)n(C)c1C,11.4% (inactive),-7.32%
O=C(COC(=O)CNS(=O)(=O)c1ccccc1)NC12CC3CC(CC(C3)C1)C2,4.93% (inactive),-2.93%
Cc1cccc(NC(=S)Nc2ccc(Cl)c(Cl)c2)c1,83% (active),83%
CCCc1cc(-c2nc(-c3ccc(C)cc3)cs2)ccn1,77.9% (active),50.8%
CC(=O)Nc1ccc(-c2csc(NC=C3C(=O)OC(C)(C)OC3=O)n2)cc1,-0.59% (inactive),17.6%
Cc1ccc(NC(=S)NC2CCCC2)cc1,1.79% (inactive),-5.24%

SMILES,inhibition [1],inhibition (mutant strain inhibition)
NS(=O)(=O)c1ccc(NC(=S)Nc2ccc(Br)c(Cl)c2)cc1,82.6% (active),54.2%
Cc1ccc(Cn2c(NC(=O)c3ccco3)nc3ccccc32)cc1,92.4% (active),-2.81%
CC1CCN(C(=O)c2ccc(CSc3ccc(Cl)cc3)cc2)CC1,75.2% (active),26.4%
O=S(=O)(c1ccc(-c2ccccc2)cc1)N1CCCC1,-9.92% (inactive),-14.9%
c1ccc(CN2CCC(N=C3NN=C(c4ccc5c(c4)OCCO5)CS3)CC2)cc1,10.8% (inactive),33%
O=C1c2ccccc2S(=O)(=O)N1CC(O)Cn1c2ccccc2c2ccccc21 (configuration not stated),84.5% (active),45.8%
CCOc1cccc(/C=C/c2ccc3ccccc3n2)c1OC(C)=O,33% (inactive),25.6%
Cc1cccc(NC(=S)NCc2ccc3[nH]c4c(c3c2)CCCC4)c1,75.3% (active),51.7%
O=C(Nc1nnc(SCc2ccc(Cl)cc2Cl)s1)C1COc2ccccc2O1 (configuration not stated),56.1% (inactive),17.9%
S=c1[nH]nc(COc2ccccc2)n1-c1ccccc1,-7.14% (inactive),-7.05%
COCCNC(=O)c1ccc(-n2c(SCc3cccnc3)nc3ccccc3c2=O)cc1,-8.55% (inactive),-7.82%
O=C(O)CCC(=O)N(Cc1ccco1)c1nc(-c2ccccc2)cs1,-21.3% (inactive),4.1%
Cc1cc(C)cc(NC(=S)NCCc2c[nH]c3ccccc23)c1,70.2% (active),27.3%
CCCN(CC(=O)Nc1ccc(OC)c(OC)c1)CC(=O)Nc1ccc(F)c(F)c1F,4.56% (inactive),28.4%
COc1ccc(-n2cc(CN(C)Cc3n[nH]c(=O)[nH]3)c(-c3cccc(F)c3)n2)cc1,7.75% (inactive),8.93%
O=C(O)c1ccc(N/N=C/c2cn(-c3ccccc3)nc2-c2cccs2)cc1,25% (inactive),5.64%
COc1ccc2c(c1)CCc1c(C(=O)N3CCCC3)noc1-2,-10.3% (inactive),-6.91%
COCCN(C(=O)C(C)C)c1nnc(-c2ccc(C(C)(C)C)cc2)s1,59% (active),10%
COC(=O)C1=C(C)N(c2ccc(Br)cc2)C(=O)/C1=C\c1ccco1,13.1% (inactive),8.54%
CCOc1cccc(/C=N/N2C(=O)CSC2=S)c1O,-2% (inactive),11.3%
S=C(NCCc1ccccc1)N1CCCCC1,8.05% (inactive),12.7%
CCOC(=O)c1ccc(NC(=S)Nc2cc(C)cc(C)n2)cc1,12.9% (inactive),22.8%

SMILES,inhibition [1],inhibition (mutant strain inhibition)
COc1cccc(/C=C/C(=O)Nc2ccc3c(c2)OCCO3)c1,19.1% (inactive),5.63%
Cc1nc(N2CCC(C)CC2)c2c(C)c(C(=O)Nc3cc(F)ccc3C)sc2n1,64% (active),-25.2%
Cc1ccc2nc(-c3ccccc3)cc(C(=O)O)c2c1,3.84% (inactive),0.25%
O=S1(=O)CC/C(=N\Nc2ccc(F)cc2)c2ccsc21,26.2% (inactive),34.7%
CCC(=O)c1ccc(N2CCN(C(=O)c3cc([N+](=O)[O-])ccc3F)CC2)c(F)c1,10.4% (inactive),5.39%
COc1ccc(NC(=S)NCCNC(C)=O)cc1,3.42% (inactive),8.02%
CO/N=C/c1cn(-c2ccc(Cl)cc2)nn1,-5.72% (inactive),-2.58%
OCC1(CCc2ccccc2)CCN(Cc2ccc3nsnc3c2)CC1,9.84% (inactive),25.4%
CCOC(=O)C1=C(CC)Nc2ccccc2N=C1N,-42.2% (inactive),-18.4%
Nc1ccc(Nc2ccccc2)cc1,74.9% (active),46%
CCC(C(=O)Nc1ccc2c(c1)OCCO2)c1ccccc1 (configuration not stated),-3.34% (inactive),-11.8%
COc1ccccc1C(c1nnnn1CC1CCCO1)N1CCN(c2ccccc2)CC1 (configuration not stated),24.2% (inactive),-7.45%
O=C(O)CSc1nccc2ccccc12,-2.02% (inactive),-7.45%
S=C(NCc1ccco1)Nc1ccc2c(c1)OCCO2,-2.47% (inactive),9.66%
CCCOc1ccc(C(=O)C(CCC(CNCC)C(=O)c2ccc(OCCC)cc2)CNCC)cc1 (configuration not stated),72.9% (active),35.9%
Cc1cc(Nc2ccccc2)n(C(=O)c2ccc(N)cc2)n1,-10.2% (inactive),32.9%
O=C(NCCc1c[nH]c2ccccc12)c1cc2ccccc2oc1=O,15.8% (inactive),-4.03%
O=C(COC(=O)c1c2c(nc3ccccc13)/C(=C\c1cccs1)CCC2)Nc1ccccc1Cl,15.8% (inactive),3.86%
COc1ccc(CN2CCNC(=O)C2CC(=O)N(C)Cc2ccccn2)cc1OC (configuration not stated),-6.3% (inactive),-4.12%
Cc1ccc(NC(=S)N/N=C2/CCCc3c(C)cc(C)cc32)cc1,23.1% (inactive),23.1%
